# From the supplement of paper PMC10849652
# Targets with a hit are over-represented here; the source holds about 7,900 in all. About 0.6% of all pairs of compound and target were hits. Unmarked numbers belong to inactive results.
# Tests used:
# Experiment in all cases: log2 fold change, soluble protein after heating vs DMSO (PISA); higher = thermal stabilisation; K562 cells, 10 uM, 30 min; active = over 0.2 and 3.5 SD of the protein, either way, in both replicates (recomputed)
# [1] = compound: Cc1ccc(NC(=O)c2ccc(CN3CC[C@H](N(C)C)C3)c(C(F)(F)F)c2)cc1Nc1nccc(-c2cncnc2)n1 [bafetinib]
# Summary of the method: (§1)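 Aliquots of K562 cells (2×10^6 cells/mL) treated with 10 μM compound for 30 min were heated for 3 min over 48°C-58°C. After pooling and extraction in PBS with 0.5% NP-40 at 4°C, soluble protein from a 21,000xg, 90 min spin was quantified by TMTpro 16plex LC-MS/MS with channel sums equalised. Thermal stability is expressed against control samples, from duplicates, as a log2 fold change.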
# [2] = compound: Cc1cccc(CC(=O)N2CCc3c2ccc(-c2cn(C)c4ncnc(N)c24)c3F)n1
# Summary of the method: as §1
# [3] = compound: Cc1cn(-c2cc(NC(=O)c3ccc(C)c(Nc4nccc(-c5cccnc5)n4)c3)cc(C(F)(F)F)c2)cn1 [nilotinib]
# Summary of the method: as §1
# [4] = compound: Cc1nc(Nc2n[nH]c3c2CN(C(=O)N[C@H](CN(C)C)c2ccccc2)C3(C)C)c2sccc2n1
# Summary of the method: as §1
# [5] = compound: Cc1nc(Nc2ncc(C(=O)Nc3c(C)cccc3Cl)s2)cc(N2CCN(CCO)CC2)n1 [dasatinib]
# Summary of the method: as §1
# [6] = compound: Cc1ncc(-c2ccnc(Nc3ccc(S(C)(=O)=O)cc3)n2)n1C(C)C
# Summary of the method: as §1
# [7] = compound: Cn1cc(-c2ccc3c(c2)CCN3C(=O)Cc2cccc(C(F)(F)F)c2)c2c(N)ncnc21
# Summary of the method: as §1
# [8] = compound: Cn1cc(-c2ccc3nnc(C(F)(F)c4ccc5ncccc5c4)n3n2)cn1
# Summary of the method: as §1
# [9] = compound: Cn1cncc1[C@@](N)(c1ccc(Cl)cc1)c1ccc2c(c1)c(-c1cccc(Cl)c1)cc(=O)n2C [tipifarnib]
# Summary of the method: as §1
# [10] = compound: FC(F)(F)c1ccc(/C=C/c2nc(COc3ccc(CCCCn4ccnn4)cc3)co2)cc1 [mubritinib]
# Summary of the method: as §1
# [11] = compound: NC(=O)Nc1cc(-c2cccc(F)c2)sc1C(=O)N[C@H]1CCCNC1
# Summary of the method: as §1
# [12] = compound: NC(=O)c1cnc(N[C@@H]2CCCC[C@@H]2N)nc1Nc1cccc(-n2nccn2)c1
# Summary of the method: as §1
# [13] = compound: NC1(c2ccc(-c3nc4ccn5c(=O)[nH]nc5c4cc3-c3ccccc3)cc2)CCC1
# Summary of the method: as §1
# [14] = compound: NCC(=O)Nc1ccc(-n2nc(C(F)(F)F)cc2-c2ccc3c(ccc4ccccc43)c2)cc1
# Summary of the method: as §1
# [15] = compound: Nc1ccccc1NC(=O)c1ccc(CNC(=O)OCc2cccnc2)cc1 [entinostat]
# Summary of the method: as §1
# [16] = compound: O=C(CCCCCCC(=O)Nc1ccccc1)NO [vorinostat]
# Summary of the method: as §1
# [17] = compound: O=C(CCCCCCNC(=O)c1cnc(N(c2ccccc2)c2ccccc2Cl)nc1)NO [citarinostat]
# Summary of the method: as §1
# [18] = compound: O=C(O)c1ccc2c(c1)nc(Nc1cccc(Cl)c1)c1ccncc12 [silmitasertib]
# Summary of the method: as §1
# [19] = compound: O=C1NC(=O)C(c2cnc3ccccn23)=C1c1cn2c3c(cc(F)cc13)CN(C(=O)N1CCCCC1)CC2
# Summary of the method: as §1
# [20] = compound: c1cc(OCCN2CCCCC2)cc(-c2n[nH]c3ccc(-c4nnc[nH]4)cc23)c1
# Summary of the method: as §1
# UniProt Q04864, sequence (Q04864 whole entry, looked up): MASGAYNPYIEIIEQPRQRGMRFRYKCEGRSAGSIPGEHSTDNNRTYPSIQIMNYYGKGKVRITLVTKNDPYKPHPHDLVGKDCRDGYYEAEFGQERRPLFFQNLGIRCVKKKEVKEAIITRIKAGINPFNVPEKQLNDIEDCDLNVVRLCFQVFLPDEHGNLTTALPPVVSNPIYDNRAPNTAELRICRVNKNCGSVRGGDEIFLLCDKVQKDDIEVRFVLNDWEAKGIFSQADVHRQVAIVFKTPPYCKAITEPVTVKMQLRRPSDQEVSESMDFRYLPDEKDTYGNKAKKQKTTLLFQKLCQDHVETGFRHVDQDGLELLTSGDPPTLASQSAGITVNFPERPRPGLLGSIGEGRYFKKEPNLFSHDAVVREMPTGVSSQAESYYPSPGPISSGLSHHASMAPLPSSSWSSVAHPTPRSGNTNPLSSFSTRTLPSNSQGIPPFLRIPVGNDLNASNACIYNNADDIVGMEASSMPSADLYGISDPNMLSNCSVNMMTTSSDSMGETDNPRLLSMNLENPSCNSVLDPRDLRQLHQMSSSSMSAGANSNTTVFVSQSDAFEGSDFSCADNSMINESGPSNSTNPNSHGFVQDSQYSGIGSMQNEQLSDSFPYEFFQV
# UniProt Q99719, sequence (Q99719 whole entry, looked up): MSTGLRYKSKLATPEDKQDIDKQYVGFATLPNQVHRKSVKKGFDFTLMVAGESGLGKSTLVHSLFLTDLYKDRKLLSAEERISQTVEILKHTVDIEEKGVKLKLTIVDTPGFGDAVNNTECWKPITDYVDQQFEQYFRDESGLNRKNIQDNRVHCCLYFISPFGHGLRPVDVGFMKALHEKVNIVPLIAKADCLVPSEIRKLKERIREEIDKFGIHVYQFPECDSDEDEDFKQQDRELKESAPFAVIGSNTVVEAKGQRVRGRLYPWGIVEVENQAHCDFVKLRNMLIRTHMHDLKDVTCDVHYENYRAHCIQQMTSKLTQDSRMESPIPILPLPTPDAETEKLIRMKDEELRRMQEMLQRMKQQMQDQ
# UniProt O94979, sequence (O94979 whole entry, looked up): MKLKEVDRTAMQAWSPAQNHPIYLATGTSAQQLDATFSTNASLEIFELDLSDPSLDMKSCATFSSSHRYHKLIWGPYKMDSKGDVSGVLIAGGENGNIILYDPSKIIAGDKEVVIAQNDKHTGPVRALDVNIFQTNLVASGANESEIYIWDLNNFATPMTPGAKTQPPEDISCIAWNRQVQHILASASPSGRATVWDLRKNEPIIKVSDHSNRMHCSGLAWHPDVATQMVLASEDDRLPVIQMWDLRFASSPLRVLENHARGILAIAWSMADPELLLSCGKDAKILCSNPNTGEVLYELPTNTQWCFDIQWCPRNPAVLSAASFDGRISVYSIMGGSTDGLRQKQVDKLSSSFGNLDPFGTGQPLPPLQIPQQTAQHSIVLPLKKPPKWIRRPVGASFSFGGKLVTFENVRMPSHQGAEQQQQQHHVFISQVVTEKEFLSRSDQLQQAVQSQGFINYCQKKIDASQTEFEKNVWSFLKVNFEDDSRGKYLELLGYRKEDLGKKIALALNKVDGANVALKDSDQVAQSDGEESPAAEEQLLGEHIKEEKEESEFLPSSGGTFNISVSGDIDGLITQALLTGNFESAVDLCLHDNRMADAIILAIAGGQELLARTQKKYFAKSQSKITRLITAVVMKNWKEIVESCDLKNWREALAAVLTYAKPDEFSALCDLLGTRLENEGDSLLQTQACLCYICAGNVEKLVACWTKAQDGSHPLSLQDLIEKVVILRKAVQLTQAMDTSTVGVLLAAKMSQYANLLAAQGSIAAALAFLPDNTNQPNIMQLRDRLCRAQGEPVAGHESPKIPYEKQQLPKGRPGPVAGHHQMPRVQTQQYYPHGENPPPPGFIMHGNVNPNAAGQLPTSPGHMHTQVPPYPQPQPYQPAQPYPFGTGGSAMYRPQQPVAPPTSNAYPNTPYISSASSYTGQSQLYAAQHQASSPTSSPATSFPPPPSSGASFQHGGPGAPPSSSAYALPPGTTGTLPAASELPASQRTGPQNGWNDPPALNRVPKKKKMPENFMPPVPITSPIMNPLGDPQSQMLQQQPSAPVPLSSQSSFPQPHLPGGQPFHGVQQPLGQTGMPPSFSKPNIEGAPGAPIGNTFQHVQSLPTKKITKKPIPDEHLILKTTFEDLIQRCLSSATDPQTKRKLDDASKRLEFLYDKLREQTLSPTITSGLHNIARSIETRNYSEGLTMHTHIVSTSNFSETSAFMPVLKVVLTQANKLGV
# UniProt Q96T51, sequence (Q96T51 whole entry, looked up): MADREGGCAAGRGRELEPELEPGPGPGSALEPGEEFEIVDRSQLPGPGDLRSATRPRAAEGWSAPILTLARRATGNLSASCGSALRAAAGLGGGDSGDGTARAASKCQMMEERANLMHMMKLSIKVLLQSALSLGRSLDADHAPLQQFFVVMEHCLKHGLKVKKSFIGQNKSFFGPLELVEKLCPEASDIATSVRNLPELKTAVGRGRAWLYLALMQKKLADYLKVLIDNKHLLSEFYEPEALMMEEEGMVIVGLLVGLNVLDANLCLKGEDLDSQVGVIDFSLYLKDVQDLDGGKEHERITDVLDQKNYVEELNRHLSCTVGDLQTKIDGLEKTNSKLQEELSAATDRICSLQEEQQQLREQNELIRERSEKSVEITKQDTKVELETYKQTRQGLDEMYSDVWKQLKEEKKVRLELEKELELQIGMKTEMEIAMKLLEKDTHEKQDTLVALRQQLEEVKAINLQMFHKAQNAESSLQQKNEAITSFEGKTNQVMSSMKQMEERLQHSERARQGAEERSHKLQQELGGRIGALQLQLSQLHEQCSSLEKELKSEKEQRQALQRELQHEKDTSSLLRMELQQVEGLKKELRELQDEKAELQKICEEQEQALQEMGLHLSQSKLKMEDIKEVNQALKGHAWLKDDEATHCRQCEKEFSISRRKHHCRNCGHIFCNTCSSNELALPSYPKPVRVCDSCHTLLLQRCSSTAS
# UniProt P11233, sequence (P11233 whole entry, looked up): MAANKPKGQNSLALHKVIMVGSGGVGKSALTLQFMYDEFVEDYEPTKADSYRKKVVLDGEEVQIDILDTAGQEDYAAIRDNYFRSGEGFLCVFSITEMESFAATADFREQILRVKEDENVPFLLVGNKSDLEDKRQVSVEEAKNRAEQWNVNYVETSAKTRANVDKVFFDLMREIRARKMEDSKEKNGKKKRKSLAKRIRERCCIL
# UniProt P41440, sequence (P41440 whole entry, looked up): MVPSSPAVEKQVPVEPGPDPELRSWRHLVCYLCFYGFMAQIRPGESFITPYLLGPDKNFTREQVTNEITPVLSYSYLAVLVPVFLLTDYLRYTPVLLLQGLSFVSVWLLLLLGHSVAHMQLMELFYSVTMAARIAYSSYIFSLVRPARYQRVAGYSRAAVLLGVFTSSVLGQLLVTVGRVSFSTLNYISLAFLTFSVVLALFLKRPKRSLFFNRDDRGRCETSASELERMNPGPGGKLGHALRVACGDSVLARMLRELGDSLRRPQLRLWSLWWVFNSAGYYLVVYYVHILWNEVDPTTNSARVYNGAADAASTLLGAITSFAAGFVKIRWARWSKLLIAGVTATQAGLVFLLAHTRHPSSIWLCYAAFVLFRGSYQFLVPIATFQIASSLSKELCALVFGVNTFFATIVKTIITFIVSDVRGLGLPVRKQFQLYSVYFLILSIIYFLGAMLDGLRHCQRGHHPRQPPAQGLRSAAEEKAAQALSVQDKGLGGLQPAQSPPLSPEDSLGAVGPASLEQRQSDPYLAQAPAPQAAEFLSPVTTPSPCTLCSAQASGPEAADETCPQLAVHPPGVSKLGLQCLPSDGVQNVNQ
# UniProt Q9Y6Y8, sequence (Q9Y6Y8 whole entry, looked up): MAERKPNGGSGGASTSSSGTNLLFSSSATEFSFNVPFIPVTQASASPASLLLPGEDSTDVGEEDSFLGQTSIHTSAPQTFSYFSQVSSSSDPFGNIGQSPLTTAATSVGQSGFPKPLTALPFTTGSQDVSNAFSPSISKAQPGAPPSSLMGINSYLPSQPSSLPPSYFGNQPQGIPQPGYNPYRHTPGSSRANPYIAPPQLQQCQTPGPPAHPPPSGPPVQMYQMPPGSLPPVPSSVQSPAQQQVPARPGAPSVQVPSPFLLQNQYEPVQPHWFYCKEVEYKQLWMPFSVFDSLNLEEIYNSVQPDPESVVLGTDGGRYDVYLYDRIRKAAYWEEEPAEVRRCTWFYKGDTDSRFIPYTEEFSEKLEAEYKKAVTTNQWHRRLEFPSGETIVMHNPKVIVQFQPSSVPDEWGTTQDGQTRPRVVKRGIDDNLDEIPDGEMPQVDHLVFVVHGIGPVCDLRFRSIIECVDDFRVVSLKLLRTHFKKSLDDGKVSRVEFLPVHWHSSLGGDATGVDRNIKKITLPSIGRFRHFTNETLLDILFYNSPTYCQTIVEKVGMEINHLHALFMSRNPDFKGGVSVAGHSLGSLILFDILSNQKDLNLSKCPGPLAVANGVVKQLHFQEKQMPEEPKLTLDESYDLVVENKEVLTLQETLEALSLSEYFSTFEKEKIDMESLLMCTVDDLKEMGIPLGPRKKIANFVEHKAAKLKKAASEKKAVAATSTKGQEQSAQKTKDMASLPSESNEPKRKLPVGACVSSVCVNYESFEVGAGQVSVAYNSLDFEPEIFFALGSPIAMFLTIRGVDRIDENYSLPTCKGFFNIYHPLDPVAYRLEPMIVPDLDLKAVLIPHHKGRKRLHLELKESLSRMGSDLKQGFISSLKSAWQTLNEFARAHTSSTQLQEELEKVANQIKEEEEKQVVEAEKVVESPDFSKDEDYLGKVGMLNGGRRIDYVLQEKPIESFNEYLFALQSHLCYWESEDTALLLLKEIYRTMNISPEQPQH
# UniProt Q9H082, sequence (Q9H082 whole entry, looked up): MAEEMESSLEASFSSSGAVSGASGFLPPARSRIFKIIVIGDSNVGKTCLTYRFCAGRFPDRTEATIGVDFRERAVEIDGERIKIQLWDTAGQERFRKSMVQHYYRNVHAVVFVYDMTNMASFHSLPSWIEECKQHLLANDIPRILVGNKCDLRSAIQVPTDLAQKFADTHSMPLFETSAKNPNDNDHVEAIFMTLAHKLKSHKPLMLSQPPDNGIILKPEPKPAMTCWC
Target,log2 fold change [1],log2 fold change [2],log2 fold change [3],log2 fold change [4],log2 fold change [5],log2 fold change [6],log2 fold change [7],log2 fold change [8],log2 fold change [9],log2 fold change [10],log2 fold change [11],log2 fold change [12],log2 fold change [13],log2 fold change [14],log2 fold change [15],log2 fold change [16],log2 fold change [17],log2 fold change [18],log2 fold change [19],log2 fold change [20]
RUFY1 (UniProt Q96T51),-0.052,0.077,-0.066,-0.086,-0.11,0.067,-0.061,0.05,-0.062,-0.001,0.06,-0.057,-0.086,-0.101,0.05,0.031,0.032,0.11,0.038,-0.037
RALA (UniProt P11233),-0.026,0.178,0.064,-0.012,0.027,-0.026,0.014,0.043,-0.06,0.015,-0.03,-0.019,0.057,0.004,-0.064,0.142,0.082,-0.021,0.028,-0.028
RAP2C (UniProt Q9Y3L5),0.115,0.157,0.181,0.069,0.018,0.019,0.047,-0.032,0.086,0.041,0.072,0.299 (active),0.133,0.118,-0.045,0.051,0.056,-0.04,-0.008,-0.061
RPS16 (UniProt P62249),0.279,-0.026,0.07,0.207,0.053,-0.019,-0.078,-0.048,0.107,-0.066,0.086,0.08,0.182,0.043,-0.043,0.017,-0.044,-0.097,0.093,-0.119
SEPTIN5 (UniProt Q99719),-0.017,0.021,-0.011,0.002,-0.048,-0.006,0.051,0.025,-0.024,0.007,-0.005,-0.012,-0.011,-0.004,-0.017,-0.001,0.059,-0.038,-0.013,-0.021
RRP36 (UniProt Q96EU6),0.428,0.054,-0.007,0.203,0.164,-0.011,-0.319,-0.016,0.208,-0.132,0.115,0.108,0.271,0.098,-0.073,-0.024,-0.04,0.143,0.264,-0.118
RABGGTA (UniProt Q92696),-0.019,0.027,0.033,-0.088,0.076,-0.076,0.089,-0.015,0.08,0.002,0.034,-0.008,-0.257 (active),0.051,-0.05,0.005,0.038,0.008,0.003,0.027
SLC19A1 (UniProt P41440),0.11,0.039,0.01,0.012,0.024,0.026,0.103,-0.026,0.051,0.074,0.1,0.157,0.036,0.007,-0.017,0.057,0.02,-0.013,0.207,-0.033
SEC31A (UniProt O94979),0.011,0.019,-0.11,-0.042,-0.134,0.054,-0.031,-0.057,-0.065,0.079,-0.078,-0.024,-0.022,-0.099,0.041,0.003,0.042,0.063,-0.048,0.07
RPL31 (UniProt P62899),0.342,0.024,0.001,0.179,0.14,-0.041,-0.231,-0.082,0.151,-0.095,0.042,0.099,0.26,0.075,-0.079,-0.012,-0.09,0.048,0.104,-0.12
RB1 (UniProt P06400),0.006,0.01,0.015,-0.378 (active),0.011,-0.716 (active),0.082,0.011,0.004,0.046,0.11,-0.133,-0.072,-0.01,0.015,0.05,0.039,0.039,-0.241 (active),-0.038
RPS3 (UniProt P23396),0.219,-0.004,-0.009,0.193,0.063,-0.056,-0.132,-0.028,0.075,-0.045,-0.006,0.05,0.117,0.033,-0.055,0.015,-0.035,-0.008,0.029,-0.145
SEC23IP (UniProt Q9Y6Y8),-0.23,0.036,-0.017,-0.061,-0.143,-0.026,0.148,0.009,-0.057,0.014,-0.049,-0.152,-0.221,-0.033,0.049,0.065,0.055,-0.03,-0.058,-0.063
REL (UniProt Q04864),-0.185,0.03,-0.094,-0.438 (active),-0.115,-0.018,0.013,0.059,-0.011,0.034,-0.053,-0.131,-0.108,0.028,-0.007,-0.122,0.053,0.053,-0.054,-0.09
RPS14 (UniProt P62263),0.265,-0.061,0.029,0.184,-0.011,-0.047,-0.081,-0.091,0.07,-0.05,0.056,0.142,0.149,0.08,-0.033,-0.106,-0.089,-0.041,0.209,-0.069
RAB33B (UniProt Q9H082),-0.01,0.012,0.01,0.018,-0.058,0.022,0,0.151,0.024,-0.01,-0.032,0.014,0.037,-0.019,-0.035,-0.021,-0.016,-0.014,-0.048,-0.032
